Results filed as inconclusive are left out. Active and inactive are the calls of the source. Calls follow the shape of the dose curve; as a rule, active = well fitted inhibition curve with a large enough effect; inconclusive = small, poorly fitted or top-dose-only effect; inactive = flat fitted curve, though single readings scatter. Peptide text beside a SMILES is read from it.

The assay deals with CRL-7250. Put plainly: qHTS assay to identify novel small-molecules to repurpose for Merkel cell carcinoma treatment (AID 1296009). Also: nearly all actives have a fitted effect of over 60% in size. Particulars: MCC and control cell lines, CellTiter-Glo viability, 72 h; series mostly up to 92 µM; activity change, negative = cytotoxicity: at the top concentration. The essentials: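 Cells were treated for 72 hr at 37 degree celsius with compounds in 8- or 11-point dose response. Viability was read by CellTiter-Glo luminescence, normalized to no-cell (cytotoxicity) and DMSO controls.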
(In qHTS, concentration-response curves come from the screen itself.)
On to `C=C1CC23CC(=O)C4C(CO)(CO)CCCC4(C)C2CCC1C3` (stereo not given), for which the outcome was inactive. Then `CC(C)c1ccc(NC(=O)Cn2cnc3c2c(=O)n(C)c(=O)n3C)cc1`, with “inactive”. As for `C/C(=C\CCC(C)(C)O)CCO[C@@H]1O[C@H](CO[C@@H]2O[C@@H](C)[C@H](O)[C@@H](O)[C@H]2O)[C@@H](O)[C@H](O)[C@H]1O`, the entry is “inactive [at 17.4 µM]”.

For `CC(=O)O[C@@H]1CC2C(C)(C)C(=O)C=C[C@]2(C)C2CC[C@@]3(C)[C@H](c4ccoc4)OC(=O)[C@H]4O[C@]43[C@@]21C` (stereo not given in full), the “outcome” value was “inactive [at 17.4 µM]”.

For `O=C(/C=C/c1ccc(O)c(O)c1)OC[C@H]1O[C@@H](OC2CCCCC2O)[C@H](O)[C@@H](O)[C@@H]1O` (stereo not given in full), the “outcome” value is “inactive [at 17.4 µM]”. As for `CC(C)C(CO)Nc1nc(Nc2ccc(C(=O)O)c(Cl)c2)c2ncn(C(C)C)c2n1` (stereo not given), the entry is “inactive”. On to `CC(=O)c1cc2c(cc1O)OC(C)(C)C=C2`, for which the compound was classed as inactive.

`CC1OC(OC2CCC3(C)C(CCC4(C)C3CC=C3C5CC(C)(C)CCC5(C(=O)OC5OC(CO)C(O)C(O)C5O)CCC34C(=O)O)C2(C)C)C(O)C(O)C1O` (stereo not given): the “outcome” value was “inactive [at 17.4 µM]”. As for `CC(=O)[C@@H]1CC[C@]2(C(=O)O)CC[C@]3(C)C(CCC4[C@@]5(C)CC[C@H](O)C(C)(C)C5CC[C@]43C)C12` (stereo not given in full), the entry is “inactive [at 17.4 µM]”; as for `C[C@@H]1C(=O)OC[C@H]2C(C(=O)O)=C[C@@H]3CC(C)(C)C[C@]312`, “inactive”.

With `CCC(COC)n1nnc2c(Nc3ccc(OC)cc3C)nc(C)cc21` (stereo not given), the compound was called inactive. `C=CC1(C)CC2CCC3C(C)(C(=O)O)CCCC3(C)C2=CC1=O` (stereo not given): the result was inactive. Consider `O=C(/C=C/c1ccccc1)O[C@@H]1[C@@H](CO)O[C@@](CO)(O[C@H]2O[C@H](CO)[C@@H](O)[C@H](O)[C@H]2O)[C@H]1O`, for which the “outcome” value is “inactive [at 17.4 µM]”. As for `COc1c2c(c(C)c3c1C(=O)OC3)OC1(C)CC(O)C34OC(O)(CCC3(C)C1C2)OC4(C)C` (stereo not given), the entry is “inactive [at 17.4 µM]”. Then `CCC(C)/C=C(C)/C=C/C1=CC2=C(Cl)C(=O)C(C)(OC(C)=O)C(=O)C2(O)C(OC)O1` (stereo not given), with “inactive [at 17.4 µM]”; and `COc1cc2c(cc1OC)CC(=O)N(CCCNC[C@H]1Cc3cc(OC)c(OC)cc31)CC2`, with “inactive”. As for `CN1C(=O)c2ccccc2-n2c(nc3ccccc3c2=O)/C1=C/c1ccccc1`, the entry is “inactive”; as for `Cc1c(C(=O)NCc2cccnc2)nn(-c2ccc(Cl)cc2Cl)c1-c1ccc(Cl)cc1`, “inactive”; as for `C[C@H]1[C@H](C)CC[C@]2(C(=O)O)CC[C@]3(C)C(=CCC4[C@@]5(C)C[C@@H](O)[C@H](O)C(C)(C)C5CC[C@]43C)[C@H]12` (stereo not given in full), “inactive [at 17.4 µM]”.

Regarding `O=C(Nc1ccc2[nH]ncc2c1)C1CCC1`, the compound was classed as inactive. With `CC(C)C1(O)NC(=O)C(CC2(O)c3ccccc3N3C(=O)C(C)(C)NC32)n2c1nc1ccccc1c2=O` (stereo not given), the “outcome” value was “inactive [at 17.4 µM]”.

For `CC1(C)CC[C@@]2(C(=O)O[C@@H]3O[C@H](CO)[C@@H](O)[C@H](O)[C@H]3O)C(C1)C1=CCC3[C@@]4(C)CC[C@@H](O[C@@H]5O[C@H](C(=O)O)[C@@H](O[C@@H]6OC[C@@H](O)[C@H](O)[C@H]6O)[C@H](O[C@@H]6OC[C@](O)(CO)[C@H]6O)[C@H]5O)C(C)(C)C4CC[C@@]3(C)[C@]1(C)C[C@H]2O` (stereo not given in full), the outcome was “inactive [at 9.27 µM]”. Then `CC[C@H](NC(=O)c1c(O)c(-c2ccccc2)nc2ccccc12)c1ccccc1`, with “inactive”. Then `O=C(Nc1c(-c2cccs2)nc2ccccn12)c1ccc(Cl)cc1`, with “inactive”; and `CC1[C@@H](O)[C@@H](O)C2[C@]3(C)C(C[C@H]4OC(=O)[C@H](O)[C@]1(O)[C@@]24C)C(C)(O)C[C@H](O)[C@H]3O` (stereo not given in full), with “inactive [at 17.4 µM]”; and `Cc1oc(S(=O)(=O)N2CCCCC2)cc1NC(=O)Nc1ccccc1`, with “inactive”. Consider `COc1cc(C)c(C(=O)OC2C(C)OC(OC3CCC(C)C4C3C=C(C)C3/C(C)=C\CC/C(C)=C/C5(C)C=C(C(=O)O)C(C)CC56OC(=O)/C(=C(\O)C34C)C6=O)C(O)C2O)c(OC)c1` (stereo not given), for which the outcome was “inactive [at 9.27 µM]”. As for `Cc1cc(Cn2cnc3c2CC(C(=O)O)N(C(=O)C(c2ccccc2)c2ccccc2)C3)ccc1N(C)C` (stereo not given), the entry is “inactive”; as for `Cc1[nH]cnc1C1CCN(c2nc3cccc4c3n2CCC4=O)CC1`, “inactive”.

Consider `CC(C)=C[C@@H]1[C@H](CO[C@@H]2O[C@H](CO)[C@@H](O)[C@H](O)[C@H]2O)C1(C)C`, for which the call was inactive. As for `CC1=CCC2C(C)(CO)CCCC2(CO)C1CO` (stereo not given), the entry is “inactive”; as for `Cc1c(C)c(NCC(=O)N(C)C2CCN(Cc3ccc(C(N)=O)cc3)CC2)c(C)c(C)c1N`, “inactive”. Turning to `CC1=C2C(=O)C=C(CO)C2[C@H]2OC(=O)[C@H](C)[C@@H]2[C@@H](OC(=O)Cc2ccc(O)cc2)C1` (stereo not given in full), the “outcome” value was “inactive [at 17.4 µM]”.

Turning to `CC(=O)OC1CC(C(C)(C)O)OC2CCC3(C)OC4=C(C(=O)C=C5C(C)C(OC(C)=O)C6(C)C(C)OC546)C(O)C3C12C` (stereo not given), the “outcome” value was “inactive [at 17.4 µM]”. `CCCC(=O)Nc1cccc(NC(=O)c2ccccc2Br)c1`: the call was inactive. As for `C=C1CC[C@@]2(OC1)O[C@H]1CC3C4CC=C5C[C@@H](O[C@@H]6O[C@@H](C)[C@H](O)[C@@H](O)[C@H]6O)C[C@@H](O[C@@H]6O[C@H](C)[C@H](O)[C@H](O)[C@H]6O[C@@H]6O[C@@H](C)[C@H](O)[C@@H](O)[C@H]6O)[C@]5(C)C4CC[C@]3(C)[C@H]1[C@@H]2C` (stereo not given in full), the entry is “inactive [at 9.27 µM]”. Consider `C[C@@H](O)[C@H](N)C(=O)N1CCC[C@H]1C(=O)N1CCC[C@H]1C(=O)N[C@H](C(N)=O)[C@@H](C)O` (H-TPPT-NH2), for which the outcome was “inactive [at 9.27 µM]”.

For `O=S(=O)(O)c1ccc(Nc2ncnc3c2ncn3[C@@H]2O[C@H](CO)[C@@H](O)[C@H]2O)cc1`, the call was inactive. Take `O=C(O)CCc1cccc(O[C@@H]2O[C@H](CO)[C@@H](O)[C@H](O)[C@H]2O)c1O`: the compound was called inactive. As for `Cn1nccc1-c1ccccc1Oc1ccc(S(=O)(=O)Nc2nccs2)cc1C#N`, the entry is “inactive”.

The values above are taken from PubChem BioAssay (NCATS).
